In all, about 33,000 sequences were measured (“E-score (-0.5 to 0.5)”: median about -8e-05, highest 2% from about 0.23 on). The sample as a whole holds a higher share of the highest values than the screen did.
Each sequence was assayed against T1, Nrg2 (UniProt P38082) (assay: PBM E-score (8-mer binding enrichment) (E-score (-0.5 to 0.5)); higher = stronger / more preferred TF binding). Details: protein concentration: 100 nM; construct: GST-full length.
T1 sequence: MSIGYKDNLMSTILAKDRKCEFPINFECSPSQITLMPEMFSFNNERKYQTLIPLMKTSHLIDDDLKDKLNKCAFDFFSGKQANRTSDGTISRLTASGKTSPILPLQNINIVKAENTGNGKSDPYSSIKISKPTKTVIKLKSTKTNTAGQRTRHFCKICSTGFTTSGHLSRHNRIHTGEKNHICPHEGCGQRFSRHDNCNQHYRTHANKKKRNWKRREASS
Method: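 Universal 'all 10-mer' protein binding microarrays (Agilent AMADID 015681) probed with GST-tagged S. cerevisiae TFs (full-length or DBD) made by in vitro transcription/translation (PURExpress), about 100-200 nM. Bound TF was detected with fluorescent anti-GST. Each ungapped 8-mer (which stands for itself and its reverse complement) is scored by the PBM enrichment score (E-score), a modified Wilcoxon-Mann-Whitney statistic from -0.5 to +0.5, computed with the Universal PBM Analysis Suite. Scale: above 0.35 generally sequence-specific binding.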

Row | Sequence | PBM E-score
1 | CTACAGAA | 0.0765
2 | CCAACGGA | -0.031
3 | CATGGTCG | -0.0584
4 | GAGTCAGC | -0.151
5 | ACAGAGCT | -0.214
6 | CCCGCCAA | -0.175
7 | AAAGGAGG | -0.252
8 | CATCTGTC | -0.0868
9 | ATTTACTA | 0.0988
10 | AAAGTCTA | -0.0546
11 | CCACGGAA | 0.00928
12 | CAACCCTG | 0.252
13 | ACAACGGT | -0.0246
14 | TCAAAGAA | -0.123
15 | ACCGAACC | -0.254
16 | AGCGCGTC | -0.0322
17 | ACAGCTGA | 0.0892
18 | ACTGCTCC | 0.0162
19 | AAGTATTA | 0.129
20 | ATCGAGGG | 0.12
21 | AATTAAAA | 0.126
22 | ATCCCGCA | 0.08
23 | CCAATACC | 0.0351
24 | AGTAAGGA | -0.00565
25 | CGGCGCGA | 0.121

Row | Sequence | PBM E-score
26 | AAAAATGA | 0.0139
27 | ACAACAGA | -0.0576
28 | ATCAATAC | 0.136
29 | CCCCCTCA | -0.379
30 | CATCTTAC | -0.00815
31 | CGGGACCG | -0.0394
32 | TCAGACAA | 0.0781
33 | GTTTACTA | 0.155
34 | GTCACGTA | -0.249
35 | ATGTCCGA | -0.0732
36 | TAGTAAGA | 0.107
37 | GTAAATAC | -0.0746
38 | AACCCTAG | 0.0468
39 | AACCTTAG | -0.109
40 | GCGCGGTA | 0.271
41 | CCCTGAGA | 0.235
42 | CTCGATAA | 0.041
43 | AATCCCTC | -0.0866
44 | TGACGTCA | 0.279
45 | CCCTGAGC | 0.236
46 | ACTCAGGG | 0.294
47 | CGGTCCAA | -0.224
48 | CCATAGGG | 0.00266
49 | CACAGACA | 0.118
50 | CAGAGACC | -0.212

Row | Sequence | PBM E-score
51 | CTCATTTC | -0.0953
52 | CAATTATG | 0.0379
53 | AGGCTGAG | -0.0549
54 | ACAGTTTC | 0.259
55 | GTTATTAA | 0.182
56 | ATTAAAAT | 0.174
57 | AATAAAGT | 0.252
58 | CGAAAAGA | 0.199
59 | CTTCGAAC | 0.108
60 | CTGAGAAC | 0.0907
61 | CAATACAG | 0.125
62 | CTATTTCA | 0.164
63 | AACCCGTA | -0.0217
64 | AACAGTGA | -0.0365
65 | AACTACTA | 0.296
66 | ATTAGTAA | 0.245
67 | ATATATGC | 0.18
68 | CCAGGGCC | 0.106
69 | AATACTAT | 0.0268
70 | AATCCCCT | 0.0153
71 | ATACTAAA | 0.234
72 | CACGCAGC | -0.0258
73 | CAGCGCGC | 0.21
74 | ACCCGCCG | 0.201
75 | CAGTACTC | -0.171

Row | Sequence | PBM E-score
76 | AGATTCCG | 0.101
77 | ATTGTCGC | 0.136
78 | GACAGTAA | 0.0902
79 | ATAGTAAT | 0.234
80 | CTGGACCC | 0.275
81 | ACCCACCC | 0.243
82 | AATTGTGA | 0.116
83 | AATGCAAC | 0.127
84 | ATCCGTAA | -0.136
85 | CGGTTGAA | 0.101
86 | AATATAAG | 0.258
87 | ATGCGCGC | 0.23
88 | AAAGATAG | -0.188
89 | GCATTCCC | -0.0654
90 | ATAATCCA | 0.128
91 | AAACCCTA | 0.184
92 | ACTGTTTA | -0.0842
93 | TCCAGAGA | -0.144
94 | AGGGGCAT | 0.00378
95 | CGGTGAAG | -0.222
96 | TGAATACA | 0.0782
97 | AAGGGCCC | 0.347
98 | ATTTCGCC | 0.0633
99 | ATCAAAAG | 0.00066
100 | CGAATACA | 0.0068

Row | Sequence | PBM E-score
101 | TACACGAA | 0.18
102 | CATTGAGC | -0.0461
103 | TATAAATA | 0.255
104 | GTAAACAC | -0.0176
105 | AGCGCGAC | 0.12
106 | AACGCGCA | 0.0385
107 | AGCCTCGA | -0.0885
108 | CCAAGATA | 0.00687
109 | TCCTAGGA | -0.0933
110 | CTAAACCC | -0.0134
111 | CTCTGACC | -0.127
112 | GGCGCCTA | -0.0964
113 | ATCCAGGA | -0.0938
114 | GGATAAAC | 0.133
115 | AAATCTTG | 0.0495
116 | AACCGCAA | 0.185
117 | ATAGTAGC | 0.25
118 | CAAAGCAG | 0.0557
119 | AAGTATGA | 0.0335
120 | AAACCCAA | 0.0986
121 | AGTCCCAC | -0.079
122 | GATTAGAA | 0.0967
123 | CAGGCGCC | 0.0447
124 | CAGCAACA | 0.159
125 | AGACAGTA | 0.0173

Row | Sequence | PBM E-score
126 | CCCCCCGC | -0.359
127 | ATATGATG | 0.0173
128 | AATTGAGA | 0.0993
129 | GGTGCCTA | -0.0877
130 | AAATAATA | 0.203
131 | AATGGCCG | -0.134
132 | GGTGGGGA | 0.265
133 | CCCAGTGC | 0.037
134 | ATGTTCTC | -0.0462
135 | CCCTGTGA | 0.059
136 | ATCTCTCC | 0.0215
137 | AGCATATC | 0.0744
138 | AACGGCGA | 0.303
139 | AAGGACTC | -0.0561
140 | ATTCAGGA | 0.117
141 | GGTGAATA | 0.104
142 | AAGAGAAG | -0.0556
143 | CTATATTC | 0.0669
144 | ATCTCTCA | 0.236
145 | CTCGATAC | 0.245
146 | GGGCGTAC | 0.0663
147 | ACCCTGGA | 0.279
148 | AAGGGTCT | 0.273
149 | GACAACCA | 0.122
150 | GGGAGAAC | -0.189

Row | Sequence | PBM E-score
151 | CGGGTTTA | 0.104
152 | AGTTTCAT | 0.274
153 | GTACGCAA | -0.131
154 | CATTGGTA | 0.0651
155 | GAGACCAA | 0.241
156 | CATTGCAA | -0.00795
157 | AACCCCAA | 0.147
158 | CCTGTATC | 0.233
159 | GAGGTCCA | -0.0725
160 | ATAATATG | 0.198
161 | ATTTCCCG | 0.264
162 | CTTTCCAA | -0.0143
163 | GAACAAAA | 0.195
164 | CGCGCTTA | 0.254
165 | AATCCCTG | 0.278
166 | GTGAACGA | -0.00481
167 | CGAATCAG | 0.122
168 | CCCCTTGC | -0.0115
169 | GCAACAAA | 0.176
170 | TCAATACA | 0.0827
171 | ACCCTGGG | 0.328
172 | CGCCCGCC | 0.085
173 | GAGGGACC | 0.0355

— the supplement of paper PMC3334620
